Among all 360,000 compounds or so, about 7,300 (2%) were called active. The sample as a whole holds a higher share of actives than the screen did. A number with no mark means an inactive call. Cut-off read from the data, not from the text of the source: active = inhibition above about 50%; inactive = the rest.
assay: blockers of TWEAK-induced Fn14 reporter activity – luciferase reporter cells, uHTS, primary screen (AID 1159606); settings: TWEAK-stimulated Fn14 reporter cells, luciferase luminescence, 8 h; at 10 µM; active compounds read high

| Structure (SMILES) | inhibition |
| --- | --- |
| COc1ccc(S(=O)(=O)N2CCCCC2)cc1NC(=O)COc1ccccc1 | 22.4% |
| CS(=O)(=O)/C(C#N)=C/c1cccn1S(=O)(=O)c1ccc([N+](=O)[O-])cc1 | -15.1% |
| CC(CN1CCCCC1)OC(=O)c1ccccc1Cl (stereo not given) | 16.6% |
| O=C(Nc1cccc(Cl)c1)Nc1ccccc1NS(=O)(=O)c1cccs1 | 10.4% |
| CCc1ccccc1NC(=O)/C(=C/c1ccccc1)c1ccccc1 | -19.8% |
| OCCC#Cc1ccc(N2C(c3ccsc3)=Cc3ccc(F)cc3C2c2c[nH]c3ccccc23)cc1 (stereo not given) | 11.2% |
| COc1ccc2c(c1OC)C(=O)OC2Nc1nc(-c2ccccc2)cs1 (stereo not given) | 66.1% (active) |
| FC(F)(F)Oc1ccccc1C(c1nnnn1C1CCCCC1)N1CCN(C/C=C/c2ccccc2)CC1 (stereo not given) | 24.4% |
| c1ccc(CN2CCC(N=C3NN=C(c4ccc5c(c4)OCCO5)CS3)CC2)cc1 | 57.6% (active) |
| O=C(Nc1cccc2ccccc12)c1[nH]c(-c2ccccc2)c2c1C(=O)N(C1CC1)C2=O | -46.7% |
| CCOC(=O)c1c(-c2ccc(C)cc2)csc1/N=C(\C)C1=C(O)c2ccccc2C1=O | 66.2% (active) |
| CN1CCN(S(=O)(=O)c2cccc(C(=O)Nc3cccc(S(N)(=O)=O)c3)c2)CC1 | 14.8% |
| COc1ccc(C2=Nc3cc(C)ccc3OC2)cc1 | 27.9% |
| Cc1cccc(N2CCN(C(=O)COCc3cc(-c4ccc5c(c4)OCO5)on3)CC2)c1C | -13.9% |
| CCCC(C)C(=O)Nc1ccc(NC(C)=O)cc1 (stereo not given) | -11.6% |
| CC(=O)c1c(C)n([O-])c2ccccc2[n+]1=O | -13.5% |
| C=CCn1c(SCc2nnc(-c3ccccc3)o2)nnc1C(O)c1ccccc1 (stereo not given) | -3.86% |
| Cc1cccc(NC(=O)C2CC(=O)OC23CCCC3)c1 (stereo not given) | 14.4% |
| COc1ccc(-c2nc(-c3ccccc3)no2)c(OC)c1 | 96.2% (active) |
| COc1ccccc1CNc1nc(Nc2ccccc2Cl)c2sccc2n1 | 61.9% (active) |
| CN(C)N=Nc1ccc2nc[nH]c2c1 | -9.3% |
| Cc1ccc(Cn2cc(CN3CC(N4CCN(C)CC4)CS3(=O)=O)nn2)cc1 (stereo not given) | -2.98% |
| O=C(COC(=O)c1ccccn1)NNC(=O)c1ccc([N+](=O)[O-])cc1 | -4.89% |

| Structure (SMILES) | inhibition |
| --- | --- |
| CCOC(=O)c1c(NC(=O)CSc2nccc(=O)[nH]2)sc(C)c1C | -3.68% |
| COC(=O)c1cc2n(n1)CCCNC2=O | -0.66% |
| CCCCc1cc(=O)oc2c(C)c(OCC(=O)N3CCC(C(N)=O)CC3)ccc12 | -5.28% |
| N#CCSc1nc(-c2ccccc2)nc2ccc(F)cc12 | 85.4% (active) |
| CN1C(=O)c2ccc(NC(=O)C3CCCCC3)cc2C1=O | -18.9% |
| COc1ccc2cc(CCl)c(Cl)nc2c1 | 3.18% |
| CC(=O)c1c(C)oc2ccc(NS(=O)(=O)c3ccccc3)cc12 | 21.6% |
| Cc1ccc(CNC(=O)CCCNC(=O)c2ccc(Cl)cc2)n1C | -27.7% |
| CC(C)Nc1ccc(-n2nc3ccccc3[n+]2[O-])cc1 | 62.4% (active) |
| S=C(c1ccc(-c2ccccc2)o1)N1CCCCC1 | -8.48% |
| CCOC(=O)/C(=N\Nc1ccccc1[N+](=O)[O-])c1csc(Nc2ccccc2)n1 | 8.54% |
| O=C1NC(c2ccncc2)Nc2sc3c(c21)CCCC3 (stereo not given) | -14.9% |
| O=C1NC[C@H](CCCCN2C[C@H](Cc3ccccc3)N(Cc3ccccc3)C(=O)C2=O)N(CCc2ccc(O)cc2)C1=O | -9.13% |
| O=C(NN=Cc1ccc2c(c1)CCC2)c1ccccc1O | -39.1% |
| CCCCc1ccc(S(N)(=O)=O)cc1 | -10.5% |
| C[C@@H]1CN([C@@H](C)CO)C(=O)c2cc(NS(C)(=O)=O)ccc2O[C@@H](C)CCCCO[C@H]1CN(C)C(=O)Nc1ccc2c(c1)OCO2 | -5.22% |
| COc1ccc(-c2cc(C(=O)N(C)Cc3ccc(OC)c(OC)c3OC)c3ccccc3n2)cc1OC | 19.7% |
| COc1ccc(NC(=O)CCCNC(=O)Cn2cnc3sc4c(c3c2=O)CCCC4)cc1OC | 4.82% |
| CSc1ncccc1C(=O)Nc1nc2ccc(F)cc2s1 | 76.2% (active) |
| Cc1noc(C)c1NC(=O)N(C)C[C@@H]1Oc2cc(Br)ccc2S(=O)(=O)N([C@@H](C)CO)C[C@H]1C | 18.1% |
| c1nnc2c3c4c(sc3ncn12)CCC4 | 58.9% (active) |
| COc1ccc(OC)c(NC(=O)c2ccc3c(c2)CCN3S(C)(=O)=O)c1 | -3.45% |
| CC(C)(C)OC(=O)N/N=C/c1ccc(C(=O)O)cc1 | -4.99% |

| Structure (SMILES) | inhibition |
| --- | --- |
| O=[N+]([O-])c1cc(Br)c(O)c(/C=N/Nc2nc3ccccc3s2)c1 | 75.7% (active) |
| CN(C)S(=O)(=O)N1CCN(c2ccc([N+](=O)[O-])cc2)CC1 | -16% |
| Cc1cccc(CN2CCN(C3CN(Cc4cn(Cc5cc(C)cc(C)c5)nn4)S(=O)(=O)C3)CC2)c1 (stereo not given) | 12.5% |
| CCCCCCCCN1C(=O)[C@H](CC(=O)NCc2cccc3ccccc23)C[C@@]2(C(=O)OC)CCCCC=C12 | -1.79% |
| Brc1ccc(-c2nn[nH]n2)cc1 | 5.03% |
| COc1cc(OC)cc(C2=Cc3ccccc3C(CC(=O)c3ccco3)N2c2ccc(-c3cnc(OC)nc3)cc2)c1 (stereo not given) | 16.7% |
| Cc1ccc(S(=O)(=O)N2CCN(C(=O)c3ccccc3-c3nc4ccccc4s3)CC2)c(C)c1 | -40.8% |
| CC(C)Oc1ccc(CCc2n[nH]c(=S)n2Cc2ccccc2)cc1 | -6.3% |
| O=C(NCc1ccccc1)C1c2ccccc2OCC(=O)N1C1CC1 (stereo not given) | 4.34% |
| Cc1ccc(C)c(NC(CC(=O)c2ccccc2)C(=O)OCC(=O)c2cccs2)c1 (stereo not given) | -31.8% |
| COc1ccc(NC(=O)CN(C)C(=O)/C=C/c2cn(Cc3ccccc3)nc2-c2cccnc2)cc1 | -11.2% |
| CCCCn1nnnc1C1(C)CCC(=O)N1Cc1ccc(OC)c(OC)c1 (stereo not given) | 2.84% |
| Clc1ccc2nc(CSc3ccccc3)cn2c1 | 59.6% (active) |
| Cc1nnc(OCC(=O)NCCC2=CCCCC2)c2ccccc12 | 8.22% |
| O=C1CCCCC1Sc1ccc(Cl)cc1[N+](=O)[O-] (stereo not given) | 5.84% |
| Cn1c(=O)oc2cc(S(=O)(=O)N3CCC(C(=O)Nc4ccc(OC(F)(F)F)cc4)CC3)ccc21 | -4.22% |
| Cc1ccc(C)c(N2CCN(C(=O)CCCn3c(=O)c4cccn4c4cccnc43)CC2)c1 | -17.6% |
| COc1cc2c(C(=O)O)c(C)n(C)c2c2ccccc12 | 14% |
| CC(=O)c1cccc(-c2cnc3c(NC=O)cc(-c4ccccc4Oc4ccccc4)cn23)c1 | 55.7% (active) |
| Cc1ccccc1-n1nnc2c(=O)oc3ccccc3c21 | -3.42% |
| CCCCCCc1cc2cc(-c3nnc(-c4ccccc4)o3)c(=O)oc2cc1O | 69.9% (active) |
| COc1ccc(-n2c(-c3ccc(Cl)cc3)n[nH]c2=S)c(OC)c1 | 0.97% |
| CC(Nc1ccc([N+](=O)[O-])cc1[N+](=O)[O-])c1ccccc1 (stereo not given) | -18.4% |

| Structure (SMILES) | inhibition |
| --- | --- |
| N#CC1=C(N)OC2=C(C(=O)CCC2)C1C1CC=CCC1 (stereo not given) | 24.8% |
| CCN(CC)C(=O)[C@H]1C[C@H](CC(=O)NCC23CC4CC(CC(C4)C2)C3)C(=O)N2CCc3c([nH]c4cc(CCC(=O)N(C)C)ccc34)[C@]12C | 6.21% |
| CCOC(=O)c1cc(-c2sc(NC(=O)c3ccccc3)nc2C)n(CCO)n1 | -0.09% |
| Cn1c2c(c(=O)n(C)c1=O)C(c1cccc([N+](=O)[O-])c1)Nc1ccccc1O2 (stereo not given) | -3.73% |
| O=C(CN1CCN(C2CCS(=O)(=O)C2)CC1)N1N=C(c2ccc(Cl)cc2)CC1c1ccco1 (stereo not given) | 73.8% (active) |
| CC1(C)C2CCC1(C)C(OC(=O)c1ccc(O)cc1)C2 (stereo not given) | 16.2% |
| O=S1(=O)CSCS(=O)(=O)C1 | -11.8% |
| C[C@H]([C@@H](O)[C@@H](O)[C@@H](C)C(C)(C)C)[C@H]1CC[C@H]2C3CC[C@H]4C[C@H](OS(=O)(=O)O)[C@@H](OS(=O)(=O)O)C[C@]4(C)[C@H]3CC[C@]12C (stereo not given in full) | 3.39% |
| CCCCn1c(O)c(N=NC(=O)Cn2c(C(F)(F)F)nc3ccccc32)c2ccccc21 | -12.1% |
| CN(/C(=N/S(=O)(=O)c1cccs1)c1ccccc1)c1ccc(O)cc1 | 7.69% |
| Cc1nnsc1C(=O)NCc1c(F)cccc1Cl | 21.4% |
| COC(=O)c1ccccc1NC(=O)CSc1n[nH]c(-c2ccncc2)n1 | -4.67% |
| N/C(=N\OC(=O)c1ccc([N+](=O)[O-])cc1)c1ccccn1 | 77.4% (active) |
| Cc1cc(C)n2c(NCc3ccccc3)c(CC(C)C)nc2n1 | -7.32% |
| CCOC(=O)c1c(-c2ccccc2)csc1NC(=S)NC(=O)c1ccccc1 | 57.9% (active) |
| Cn1c(=O)c2c(nc(SCCNS(=O)(=O)c3ccccc3)n2C)n(C)c1=O | 3.41% |
| O=C(c1ccc2c(c1)C(=O)N(c1ccc(Cl)cc1)C2=O)N1CCN(c2ccccn2)CC1 | -12.4% |
| CCCCC[C@H](C)N1C[C@@H](COCc2ccccc2)Oc2cc(N3CC[C@@H](N(C)C)C3)ccc2S1(=O)=O | -25% |
| C[C@@H]1C[C@@H]2O[C@H]2/C=C\C=C\C(=O)Cc2c(Cl)c(O)cc(O)c2C(=O)O1 | 90.7% (active) |
| O=c1c(/C=N/O)coc2ccc(Cl)cc12 | -3.08% |
| Cc1ccc2nc(-c3ccco3)c(Cc3cccc(Cl)c3)n2c1 | 10.4% |
